Compounds with a hit are over-represented: about 1.6% of the library has one in this group of screens.
hERG WT inh – blocks the wildtype human KCNH2 potassium channel | actives 0.37% (n = 340,000) | Q12809 | activity change, % at 1.84 µM | U2OS, BacMam KCNH2, thallium flux FluxOr; active compounds read low;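 active = maximum activity change below -70%; inconclusive = maximum activity change between -70% and -50%; inactive = maximum activity change above -50%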; also: % is scaled to controls: 0 for no effect and ±100 for the full control effect
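U2OS cells were transduced with wild-type KCNH2 virus (2.03 x 10^8 / mL) for 4 h at room temperature, then cultured overnight at 37 C. Thallium flux was read with FluxOr dye. Rate constants were normalized to DMSO controls.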
Glioma ERSR ind – induces the endoplasmic reticulum stress response in human glioma cells | U87-MG GRP78 promoter luciferase reporter, 16 h | Potency, µM, for inactives: at the top dose activation, hits mostly activators | actives 0.02% (n = 420,000); active = well fitted activation curve with a large enough effect; inconclusive = small, poorly fitted or top-dose-only effect; inactive = no such curve, though single readings can be large or run the other way; also: potency is read from the fitted curve at half-maximal effect; series mostly up to about 76 µM; % of control where 0% means no effect; nearly all actives have a fitted effect of over 35% in size
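ERSR induction read as luciferase luminescence (Bright-Glo, 10 min at room temperature) in stably transfected human U87-MG glioma cells exposed to compounds for 16 h, using GRP78 as sensor.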
KCNH2 3.1 inh – KCNH2 3.1 (human) potassium channel inhibition; U2OS KCNH2 3.1, thallium flux FluxOr; active compounds read low; activity change, % (tested at about 1.8 µM); actives 0.95% (n = 340,000); AID 720553;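 active = maximum activity change below -70%; inconclusive = maximum activity change from -70% to -50%; inactive = maximum activity change above -50%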;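 also: thallium influx rate constant from kinetic fluorescence after stimulation buffer; % is scaled to controls: 0 for no effect and ±100 for the full control effect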
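Measured as rate of thallium-driven FluxOr signal in transduced U2OS cells carrying the 3.1 channel, read kinetically for 2 min upon stimulation; values are rate constants scaled to DMSO control wells.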
gsp antagonist – antagonists of gsp mutant (McCune-Albright syndrome); gsp-mutant cells, cAMP HTRF, 30 min; Potency, µM (series often up to 76.9 µM), for inactives: at the highest dose activity change, negative = inhibition, most hits filed as inhibitors; actives 0.4% (n = 340,000); AID 624288; calls by dose curve; cell line not stated here;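 also: intracellular cAMP measured with PDE inhibitor Ro 20-1724 present during compound exposure; potency is read from the fitted curve at half-maximal effect; % is scaled to controls: 0 for no effect and ±100 for the full control effect; nearly all actives have a fitted effect of over 65% in size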
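Cells, 2000/well, grown 16–24 h in DMEM 10% FBS with 0.5 mg/ml G418, then compounds plus […] (300 uM addition stock), 30 min at 37C. cAMP read by HTRF (cAMP-d2 and anti-cAMP antibody-K in lysis buffer) after 30 min RT.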
gsp agonist – agonists of gsp mutant (McCune-Albright syndrome); Potency, µM (series often up to 76.9 µM), for inactives: top-dose activation (cAMP increase), usual class: activators; actives 0.13% (n = 340,000); gsp mutant cells, cAMP HTRF, 30 min; AID 624287; active = well fitted activation curve with a large enough effect; inconclusive = small, poorly fitted or top-dose-only effect, or another doubt; inactive = no such curve, though single readings can be large or run the other way; cell line not stated here;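 also: phosphodiesterase inhibitor Ro 20-1724 added with compounds to block cAMP breakdown; potency is read from the fitted curve at half-maximal effect; nearly all actives have a fitted effect of over 60% in size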
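Cells stably selected in G418 were plated at 2000/well, grown 16-24 hr, then given compounds in DMSO with the PDE inhibitor […] (300 uM solution added) for 30 min at 37C; cAMP was read by HTRF.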
pAkt inh – inhibitors of Akt phosphorylation. Neuro2A IGF-stimulated pAkt S473 HTRF, 20 min; active compounds read low. activity change, % for hits at 50 µM. actives 0.32% (n = 360,000); in the data active = activity change below about -80%; inconclusive = mostly about -51% to -80%; also: % is scaled to controls: 0 for no effect and ±100 for the full control effect
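Neuro2A cells in DMEM with 0.5% FBS, overnight at 37 deg C, given compound at single 50 µM final, then IGF (6 nM final) for 20 min at 37 deg C. Lysed; phospho-Akt Ser473 by HTRF after 24 h, 665/615 ratio.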
* = called active by the depositor; i = inactive; ? = inconclusive; · = no result shown; [ ] = another dose, or the depositor's remark.

SMILES	hERG WT inh	Glioma ERSR ind	KCNH2 3.1 inh	gsp antagonist	gsp agonist	pAkt inh
Cc1c(C(=O)NCCc2ccncc2)cnn1-c1nccc(-c2ccccc2C(F)(F)F)n1	·	-2.0%	·	·	·	·
O=C(NCCNC(=O)c1ccccc1O)c1ccccc1O	-6.1	1.2%	-1.4	-6.9%	-21.1%	i
CN(CCO)C(=O)c1cn(C2CCN(Cc3ccc(C(F)(F)F)cc3)CC2)nn1	·	0.4%	·	·	·	·
O=[N+]([O-])c1cc(S(=O)(=O)Nc2ccccc2)ccc1-n1nnc2ccccc21	-209.8*	-3.1%	-183.1*	-7.1%[15.4 µM]	6.3%	i
O=C(NCCN1CCOCC1)c1cc(-c2cccs2)on1	-11.4	11.2µM*	-172.0*	4.3%	9.2%	i
COc1ccc(-n2c3c(c(=O)[nH]c2=O)C(NS(=O)(=O)c2ccc(Cl)cc2)(C(F)(F)F)C(=O)N3)cc1 (stereo not given)	-98.3*	-3.9%	12.1	13.5%	-31.0%[15.4 µM]	i
CC1=CCC(C(=O)O)C(C(=O)Nc2nc3ccc(S(C)(=O)=O)cc3s2)C1 (stereo not given)	-8.4	-1.8%	14.6	-2.9%	-50.8%	-120.3%*
CCC1C(=O)NCCN1Cc1ccc2c(c1)CN(Cc1cccc(OC)c1)CCO2 (stereo not given)	·	-4.5%	·	·	·	·
CCOc1ccc2nc(NC(=O)CN3CCC(n4nnc5cc(C(F)(F)F)ccc54)CC3)sc2c1	-2.3	-1.7%	-79.0*	-20.6%	-22.3%	i
O=[N+]([O-])c1cccc(OCCCN2CCC(Cc3ccccc3)CC2)c1	-85.6*	-1.8%	-88.0*	5.2%	-30.7%	i
Cc1cccc(N2CCN(C(=O)C3CCN(S(=O)(=O)c4cccc5cccnc45)CC3)CC2C)c1 (stereo not given)	-3.9	-3.4%	-8.1	-26.8%	-81.2%	i
O=C(Nc1ccnn1C1CCN(C/C=C/c2ccccc2)CC1)c1ccccc1Cl	-107.4*	-4.9%	-106.9*	11.8%	-5.9%	i
Cc1ccc(-c2nc3cc(Cl)ccc3o2)cc1NC(=O)COc1ccccc1C	·	2.9%	·	·	·	·
CC(Oc1ccc(Cl)cc1Cl)C(=O)Nc1ccc2oc(-c3ccncc3)nc2c1 (stereo not given)	-4.2	-5.2%	-2.9	31.6µM*	1.7%	i
Brc1ccc(CN2C3=NCCCN3c3ccccc32)cc1	15.6	-5.7%	-75.4*	13.8%	-2.0%	i
Cc1nc(-c2nc(-c3c(C(=O)NNC(=O)Nc4ccccc4)noc3C)cs2)cs1	-77.3*	3.9%	-93.8*	-13.4%	-5.2%	i
Cc1ccc(-c2cc(Cc3ccccn3)c(=O)[nH]n2)cc1	-151.7*	-2.9%	-159.2*	-2.2%	-6.4%[15.4 µM]	i
Cc1ccc(CNC(=O)CSc2nc3ccccc3[nH]2)cc1	-7.8	2.5%	2.5	2.9%	-30.6%	i
O=C(/C=C/c1ccccc1)c1ccccc1	0.0	?	-22.6	-14.1%	·	i
COc1ccccc1-n1cnc2cc(C(=O)NC3CCCC3)ccc21	-14.0	-1.6%	-90.6*	?	6.1%	i
CCN1/C(=C2\C(=O)N(c3ccccc3)N=C2C)C=Cc2cc(C)ccc21	0.4	-6.0%	-102.3*	4.6%	-7.6%[15.4 µM]	i
Cc1ccccc1OCCN1CCC(Cc2ccccc2)CC1	-9.4	-4.7%	-0.4	9.5%	-17.8%	i
O/N=C(/C[n+]1csc2ccccc21)c1ccccc1	·	0.7%	·	·	·	·
COc1cc(OC)c(OC)cc1CN1CCC(O)CC1	3.3	-2.7%	-89.9*	0.4%	-53.6%	i
N#Cc1cc([N+](=O)[O-])ccc1N1CCN(c2ccccc2O)CC1	-0.4	3.1%	1.9	?	5.3%[15.4 µM]	i
COC(=O)c1ccc2c(c1)NC(=O)c1ccccc1S2	-17.3	-4.9%	16.3	-1.8%	3.6%	i
Cc1cccc(/C=C2\Sc3ccc(C(=O)NCC4CCCO4)cc3N(C)C2=O)c1 (stereo not given)	7.9	-0.8%	-13.8	-9.1%	34.6%	i
O=C(Nc1cccc(Cl)c1)OCC#CCCl	·	-1.4%	·	·	·	·
O=C1C(=O)N(CCCn2ccnc2)C(c2ccc(Br)cc2)/C1=C(\O)c1ccc2c(c1)OCCO2 (stereo not given)	0.6	1.0%	-3.5	15.0%	?	i
CCC(=O)OCC(=O)Nc1cc(C)c(C)cc1[N+](=O)[O-]	2.6	-2.9%	-4.0	-0.4%	?	i

High-throughput results as filed in PubChem BioAssay.
